Reference: the supplement of paper PMC11732987, “Enantioselective OTUD7B fragment discovery through chemoproteomics screening and high-throughput optimisation” (Communications Chemistry, 2025)

Assays:
Experiment in all cases: log2 ratio of Biotin-Ahx-Ub-VS probe labelling (compound/DMSO); higher = less target engagement, active = hit call of the paper (q ≤ 0.05, log2 ratio ≤ -1)
Conditions in all cases: treatment time: 3 h
[1] = compound: CCC1N(CCc2sccc12)C(=O)CCl
Outline: (§1)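 HEK293T lysate (495 µg per sample, in Tris/CHAPS/IGEPAL buffer with protease inhibitors) was exposed in triplicate to compound at 50 or 200 µM, or to DMSO, for 3 h, then to Biotin-Ahx-Ub-VS (0.5 µM final) for 1 h. The labelled DUBs were enriched on NeutrAvidin, digested with LysC and trypsin, and analysed by diaPASEF LC-MS/MS. Average base-two log ratios of compound over DMSO came from median-normalised label-free quantities by unpaired t-test. Only proteins with at least 2 unique peptides were used.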

[2] = compound: CN1c2ccccc2C(CS1(=O)=O)NC(=O)CCl
Outline: as §1

[3] = compound: Cl.ClCC(=O)N1CCc2ncncc2C1
Outline: as §1

[4] = compound: Cl.Cn1ncc2C(CCCc12)NC(=O)CCl
Outline: as §1

[5] = compound: ClCC(=O)NC1CCOc2ccccc12
Outline: as §1

[6] = compound: ClCC(=O)NC1CCCc2ccccc12
Outline: (§2)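 Average ratios of compound to vehicle were obtained by unpaired t-test. Beforehand, 495 µg samples of HEK293T lysate in buffer with protease inhibitors were treated in triplicate with compound over a concentration series or vehicle for 3 h, then with 0.5 µM final Biotin-Ahx-Ub-VS for 1 h. Labelled deubiquitinases were NeutrAvidin-enriched, digested and quantified label-free by diaPASEF LC-MS/MS in Spectronaut, normalised to the global median. Values are log2 and cover proteins with at least two unique peptides.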

[7] = compound: ClCC(=O)N[C@@H]1CCCc2ccccc12
Outline: as §2

[8] = compound: ClCC(=O)N[C@H]1CCCc2ccccc12
Outline: as §2

[9] = compound: CCC1N(CCc2cc(OC)c(Cl)cc12)C(=O)CCl
Outline: as §1

[10] = compound: CCCC1N(CCc2cc(OC)c(OC)cc12)C(=O)CCl
Outline: as §1

Measured: log2 ratio of Biotin-Ahx-Ub-VS probe labelling

USP25 (UniProt Q9UHP3)
Chain of UniProt Q9UHP3 (Q9UHP3 whole entry): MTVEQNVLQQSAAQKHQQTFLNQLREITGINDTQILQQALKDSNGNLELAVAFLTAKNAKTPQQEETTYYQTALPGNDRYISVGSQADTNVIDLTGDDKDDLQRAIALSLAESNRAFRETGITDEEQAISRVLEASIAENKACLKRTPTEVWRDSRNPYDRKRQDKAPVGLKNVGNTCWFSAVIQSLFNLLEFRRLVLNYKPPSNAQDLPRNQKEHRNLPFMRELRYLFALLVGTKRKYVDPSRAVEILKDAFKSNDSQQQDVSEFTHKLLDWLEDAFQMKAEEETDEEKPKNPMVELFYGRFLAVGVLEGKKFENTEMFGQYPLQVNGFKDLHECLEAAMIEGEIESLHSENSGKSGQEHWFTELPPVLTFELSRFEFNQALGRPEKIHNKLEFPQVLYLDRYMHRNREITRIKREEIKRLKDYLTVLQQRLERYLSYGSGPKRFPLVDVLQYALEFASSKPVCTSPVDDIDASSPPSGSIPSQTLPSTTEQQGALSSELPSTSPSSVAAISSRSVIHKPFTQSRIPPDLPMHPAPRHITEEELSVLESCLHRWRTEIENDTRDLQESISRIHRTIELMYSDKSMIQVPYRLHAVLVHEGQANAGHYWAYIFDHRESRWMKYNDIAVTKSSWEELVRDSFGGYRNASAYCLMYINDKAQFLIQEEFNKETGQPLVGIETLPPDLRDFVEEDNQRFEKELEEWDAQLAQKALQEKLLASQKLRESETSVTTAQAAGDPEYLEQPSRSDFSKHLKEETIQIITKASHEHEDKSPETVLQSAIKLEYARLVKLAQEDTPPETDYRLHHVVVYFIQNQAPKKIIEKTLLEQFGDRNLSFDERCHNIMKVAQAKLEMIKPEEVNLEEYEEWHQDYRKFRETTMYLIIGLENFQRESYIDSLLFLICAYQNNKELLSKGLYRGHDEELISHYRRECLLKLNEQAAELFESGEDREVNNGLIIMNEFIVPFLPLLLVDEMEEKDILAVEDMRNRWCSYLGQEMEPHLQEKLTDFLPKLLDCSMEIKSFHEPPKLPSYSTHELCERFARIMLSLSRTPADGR
inactive: [1]; compound concentration: 50uM 0.366 | [2]; compound concentration: 50uM -0.365 | [2]; compound concentration: 200uM -0.0888 | [3]; compound concentration: 50uM -0.861 | [4]; compound concentration: 50uM 0.177 | [4]; compound concentration: 200uM -0.552 | [5]; compound concentration: 50uM 0.145 | [5]; compound concentration: 200uM -0.0181 | [6]; compound concentration: 0.78uM -0.139 | [6]; compound concentration: 1.56uM -0.159 | [6]; compound concentration: 3.13uM -0.428 | [6]; compound concentration: 6.25uM -0.379 | [6]; compound concentration: 12.5uM -0.358 | [6]; compound concentration: 25uM -0.339 | [6]; compound concentration: 50uM -0.0397 | [6]; compound concentration: 100uM -0.3 | [6]; compound concentration: 200uM -0.848 | [7]; compound concentration: 0.78uM -0.531 | [7]; compound concentration: 1.56uM -0.227 | [7]; compound concentration: 3.13uM -0.277 | [7]; compound concentration: 6.25uM -0.312 | [7]; compound concentration: 12.5uM -0.223 | [7]; compound concentration: 25uM -0.606 | [7]; compound concentration: 50uM -0.594 | [7]; compound concentration: 100uM -0.346 | [7]; compound concentration: 200uM -0.308 | [8]; compound concentration: 0.78uM -0.226 | [8]; compound concentration: 1.56uM -0.458 | [8]; compound concentration: 3.13uM -0.0391 | [8]; compound concentration: 6.25uM -0.447 | [8]; compound concentration: 12.5uM -0.421 | [8]; compound concentration: 25uM -0.293 | [8]; compound concentration: 50uM -0.255 | [8]; compound concentration: 100uM -0.504 | [8]; compound concentration: 200uM -0.644 | [9]; compound concentration: 50uM -0.56 | [10]; compound concentration: 50uM -0.02 | [10]; compound concentration: 200uM 0.295
active: [1]; compound concentration: 200uM -1.92 | [3]; compound concentration: 200uM -2.93 | [9]; compound concentration: 200uM -1.2

UniProt O00487
Chain of UniProt O00487 (O00487 whole entry): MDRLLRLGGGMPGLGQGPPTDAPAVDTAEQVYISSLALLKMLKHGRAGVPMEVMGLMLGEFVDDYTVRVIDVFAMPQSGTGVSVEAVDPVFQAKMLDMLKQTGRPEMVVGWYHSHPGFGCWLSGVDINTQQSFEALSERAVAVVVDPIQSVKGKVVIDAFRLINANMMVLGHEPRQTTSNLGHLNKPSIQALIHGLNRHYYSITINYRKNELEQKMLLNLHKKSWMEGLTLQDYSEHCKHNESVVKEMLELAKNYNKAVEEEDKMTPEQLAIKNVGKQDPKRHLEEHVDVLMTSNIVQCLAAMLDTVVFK
inactive: [1]; compound concentration: 50uM -0.193 | [1]; compound concentration: 200uM -0.218 | [2]; compound concentration: 50uM -0.0425 | [2]; compound concentration: 200uM -0.0779 | [3]; compound concentration: 50uM 0.107 | [3]; compound concentration: 200uM -0.106 | [4]; compound concentration: 50uM -0.124 | [4]; compound concentration: 200uM -0.336 | [5]; compound concentration: 50uM 0.217 | [5]; compound concentration: 200uM -0.351 | [6]; compound concentration: 0.78uM -0.644 | [6]; compound concentration: 1.56uM -0.964 | [6]; compound concentration: 3.13uM -0.768 | [6]; compound concentration: 6.25uM -0.916 | [6]; compound concentration: 12.5uM -0.0532 | [6]; compound concentration: 25uM -1.08 | [6]; compound concentration: 50uM -1.09 | [6]; compound concentration: 100uM -0.828 | [6]; compound concentration: 200uM -0.122 | [7]; compound concentration: 0.78uM -0.274 | [7]; compound concentration: 1.56uM -0.457 | [7]; compound concentration: 3.13uM -0.399 | [7]; compound concentration: 6.25uM -0.508 | [7]; compound concentration: 12.5uM -0.515 | [7]; compound concentration: 25uM -0.563 | [7]; compound concentration: 50uM -0.92 | [7]; compound concentration: 100uM 0.108 | [7]; compound concentration: 200uM -0.319 | [8]; compound concentration: 0.78uM -0.768 | [8]; compound concentration: 1.56uM -0.631 | [8]; compound concentration: 3.13uM -0.859 | [8]; compound concentration: 6.25uM -0.646 | [8]; compound concentration: 12.5uM 0.00923 | [8]; compound concentration: 25uM -0.657 | [8]; compound concentration: 50uM -0.0791 | [8]; compound concentration: 100uM -0.905 | [8]; compound concentration: 200uM -0.369 | [9]; compound concentration: 50uM 0.0571 | [9]; compound concentration: 200uM 0.132 | [10]; compound concentration: 50uM 0.000271 | [10]; compound concentration: 200uM -0.108

UniProt Q5T2D3
Chain of UniProt Q5T2D3 (Q5T2D3 whole entry): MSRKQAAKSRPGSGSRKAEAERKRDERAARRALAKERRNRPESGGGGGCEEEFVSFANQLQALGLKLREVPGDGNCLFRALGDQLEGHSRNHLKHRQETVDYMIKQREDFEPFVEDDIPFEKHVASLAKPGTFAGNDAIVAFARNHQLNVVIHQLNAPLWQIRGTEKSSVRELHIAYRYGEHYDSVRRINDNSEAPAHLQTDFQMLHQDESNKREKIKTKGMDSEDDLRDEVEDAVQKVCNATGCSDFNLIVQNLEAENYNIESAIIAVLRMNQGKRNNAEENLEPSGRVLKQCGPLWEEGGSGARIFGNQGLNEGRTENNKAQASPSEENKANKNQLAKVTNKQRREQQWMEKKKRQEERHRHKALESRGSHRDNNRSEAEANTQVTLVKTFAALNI
inactive: [1]; compound concentration: 50uM -0.152 | [1]; compound concentration: 200uM -0.102 | [2]; compound concentration: 50uM -0.294 | [2]; compound concentration: 200uM -0.292 | [3]; compound concentration: 50uM -0.0797 | [3]; compound concentration: 200uM -0.274 | [4]; compound concentration: 50uM -0.136 | [4]; compound concentration: 200uM 0.135 | [5]; compound concentration: 50uM -0.0283 | [5]; compound concentration: 200uM -0.137 | [6]; compound concentration: 0.78uM -0.198 | [6]; compound concentration: 1.56uM -0.0928 | [6]; compound concentration: 3.13uM -0.11 | [6]; compound concentration: 6.25uM -0.192 | [6]; compound concentration: 12.5uM -0.113 | [6]; compound concentration: 25uM 0.0408 | [6]; compound concentration: 50uM -0.0723 | [6]; compound concentration: 100uM -0.0612 | [6]; compound concentration: 200uM -0.179 | [7]; compound concentration: 0.78uM -0.153 | [7]; compound concentration: 1.56uM -0.131 | [7]; compound concentration: 3.13uM -0.0877 | [7]; compound concentration: 6.25uM -0.0936 | [7]; compound concentration: 12.5uM -0.0592 | [7]; compound concentration: 25uM -0.125 | [7]; compound concentration: 50uM -0.234 | [7]; compound concentration: 100uM -0.0551 | [7]; compound concentration: 200uM -0.296 | [8]; compound concentration: 0.78uM -0.237 | [8]; compound concentration: 1.56uM -0.21 | [8]; compound concentration: 3.13uM -0.232 | [8]; compound concentration: 6.25uM -0.0509 | [8]; compound concentration: 12.5uM 0.00779 | [8]; compound concentration: 25uM -0.0485 | [8]; compound concentration: 50uM 0.0602 | [8]; compound concentration: 100uM 0.0541 | [8]; compound concentration: 200uM -0.193 | [9]; compound concentration: 50uM 0.0656 | [9]; compound concentration: 200uM -0.0849 | [10]; compound concentration: 50uM -0.315 | [10]; compound concentration: 200uM -0.497

USP5 (UniProt P45974)
Chain of UniProt P45974 (P45974 whole entry): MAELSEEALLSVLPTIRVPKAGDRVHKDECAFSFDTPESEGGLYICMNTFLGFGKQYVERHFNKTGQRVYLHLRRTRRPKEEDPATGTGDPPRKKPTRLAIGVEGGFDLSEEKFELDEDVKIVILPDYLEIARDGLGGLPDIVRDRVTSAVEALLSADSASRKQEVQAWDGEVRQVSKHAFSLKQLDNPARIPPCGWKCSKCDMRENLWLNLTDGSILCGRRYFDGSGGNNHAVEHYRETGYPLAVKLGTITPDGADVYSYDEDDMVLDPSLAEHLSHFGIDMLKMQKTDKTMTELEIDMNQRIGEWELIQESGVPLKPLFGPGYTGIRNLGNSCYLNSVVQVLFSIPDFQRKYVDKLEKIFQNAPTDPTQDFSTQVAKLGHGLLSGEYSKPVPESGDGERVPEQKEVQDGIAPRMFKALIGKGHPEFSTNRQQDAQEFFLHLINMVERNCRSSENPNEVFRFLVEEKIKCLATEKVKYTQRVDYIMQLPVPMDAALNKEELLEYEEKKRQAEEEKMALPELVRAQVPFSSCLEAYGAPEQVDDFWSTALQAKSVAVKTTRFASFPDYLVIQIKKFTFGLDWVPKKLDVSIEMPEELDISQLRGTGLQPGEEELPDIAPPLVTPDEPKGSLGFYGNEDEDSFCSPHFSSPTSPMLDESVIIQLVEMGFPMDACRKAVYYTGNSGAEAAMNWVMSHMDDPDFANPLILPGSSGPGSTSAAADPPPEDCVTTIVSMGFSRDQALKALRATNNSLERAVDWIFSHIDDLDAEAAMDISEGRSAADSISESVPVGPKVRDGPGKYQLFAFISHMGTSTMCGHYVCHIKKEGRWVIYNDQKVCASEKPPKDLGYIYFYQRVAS
inactive: [1]; compound concentration: 50uM 0.107 | [1]; compound concentration: 200uM 0.165 | [2]; compound concentration: 50uM -0.0432 | [2]; compound concentration: 200uM -0.0749 | [3]; compound concentration: 50uM 0.179 | [3]; compound concentration: 200uM -0.233 | [4]; compound concentration: 50uM 0.122 | [4]; compound concentration: 200uM -0.00464 | [5]; compound concentration: 50uM 0.209 | [5]; compound concentration: 200uM 0.107 | [6]; compound concentration: 0.78uM -0.0702 | [6]; compound concentration: 1.56uM -0.0265 | [6]; compound concentration: 3.13uM -0.189 | [6]; compound concentration: 6.25uM -0.131 | [6]; compound concentration: 12.5uM -0.157 | [6]; compound concentration: 25uM -0.19 | [6]; compound concentration: 50uM -0.0861 | [6]; compound concentration: 100uM -0.067 | [6]; compound concentration: 200uM -0.0831 | [7]; compound concentration: 0.78uM -0.209 | [7]; compound concentration: 1.56uM -0.162 | [7]; compound concentration: 3.13uM -0.139 | [7]; compound concentration: 6.25uM -0.155 | [7]; compound concentration: 12.5uM -0.0604 | [7]; compound concentration: 25uM -0.131 | [7]; compound concentration: 50uM -0.159 | [7]; compound concentration: 100uM -0.0875 | [7]; compound concentration: 200uM -0.125 | [8]; compound concentration: 0.78uM -0.109 | [8]; compound concentration: 1.56uM -0.17 | [8]; compound concentration: 3.13uM -0.185 | [8]; compound concentration: 6.25uM -0.0549 | [8]; compound concentration: 12.5uM -0.103 | [8]; compound concentration: 25uM -0.119 | [8]; compound concentration: 50uM -0.0192 | [8]; compound concentration: 100uM -0.093 | [8]; compound concentration: 200uM -0.184 | [9]; compound concentration: 50uM 0.0912 | [9]; compound concentration: 200uM -0.014 | [10]; compound concentration: 50uM -0.158 | [10]; compound concentration: 200uM -0.268
